PubChem BioAssay (Tox21)
Results filed as inconclusive are left out. Activity calls are given as the source filed them. The call rests on the fitted dose curve; in most records, active means well fitted cell-killing curve with a large enough effect in the repeat runs; inconclusive means weak or mixed curves, or effect the other way; inactive means flat fitted curve, though single readings scatter.

Experiment: cAMP Responsive Elements (CRE) small molecule antagonists, cell-based qHTS assay: qHTS cell viability counter screen (AID 2060913); further: nearly all actives have a fitted effect of over 40% in size
Conditions: CRE-bla HEK293T viability, CellTiter-Glo luminescence, 5 h; series mostly up to 92.4 µM; viability change, negative = cytotoxic: at the top concentration
Outline: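 Cytotoxicity counter screen multiplexed with the CRE-bla antagonist read: HEK293T cells in DMEM with dialyzed FBS and 25 mM HEPES were treated 3 hrs under 0.25 uM final NKH477, then viability measured by CellTiter-Glo luminescence.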
On the % scale 0 is the no-effect control and ±100 the full control effect.

SMILES	viability change, negative = cytotoxic	Potency
c1ccc(CCc2ccccc2)cc1	2.16% (inactive)	–
O=CCCc1ccccc1	2.62% (inactive)	–
C=C/C=C/C=C/CCCCC	-0.548% [at 18.9 µM] (inactive)	–
CN(C)CCCSc1ccccc1NC(=O)/C=C/c1ccccc1	-4.75% [at 42.5 µM] (inactive)	–
Cc1cccc(O)c1	–	inactive
O=S(=O)(O)c1ccc2cc(O)c(S(=O)(=O)O)cc2c1	2.17% (inactive)	–
NCCCCCCNCCCCCCN	6.21% (inactive)	–
Cc1c(C)n(Cc2ccccc2)c2ccc(C(=O)OCCN(C)C)cc12	-4.86% [at 42.5 µM] (inactive)	–
CC1(C)CC(=O)CC(C)(C)N1	-5.86% (inactive)	–
CCCCOC(=O)c1ccccc1C(=O)OCC(CC)CCCC (stereo not drawn)	0.274% (inactive)	–
N/C(=N\N=C\c1ccc(Cl)cc1)N/N=C/c1ccc(Cl)cc1	2.2% [at 42.5 µM] (inactive)	–
CCC(=O)OC	2.14% (inactive)	–
CC(=O)OCC1=C(C(=O)O)N2C(=O)[C@@H](NC(=O)Cc3cccs3)[C@H]2SC1	4.63% [at 42.5 µM] (inactive)	–
CCCCCC=O	–	inactive
COc1ccc(/C=C/S(=O)(=O)NC(=O)c2ccc(C)cc2Cl)cc1	-1.76% (inactive)	–
CN1C(=O)CC(c2ccccc2)C1=O (stereo not drawn)	7.01% [at 42.5 µM] (inactive)	–
CCOC(=O)Cc1cccc2ccccc12	-3.44% (inactive)	–
Cc1cc(O)c2c(O)c3c(O)cccc3cc2c1	2.83% [at 42.5 µM] (inactive)	–
CNC(=S)NN	-8.5% (inactive)	–
COc1ccc2cc([C@H](C)C(=O)O)ccc2c1	–	inactive

SMILES	viability change, negative = cytotoxic	Potency
COc1ccc(C#N)cc1	15.8% (inactive)	–
C[C@]12C(=O)OC(=O)[C@H]1[C@H]1C=C[C@@H]2C1	-6.24% (inactive)	–
CC1c2ccccc2CN1NC(=O)c1ccc(Cl)c(S(N)(=O)=O)c1 (stereo not drawn)	13.1% [at 42.5 µM] (inactive)	–
CCCN(C1CCN(C(=O)C2CCNCC2)CC1)[C@@H]1CCc2ccc(OC)cc2C1	-1.04% (inactive)	–
NS(=O)(=O)c1ccc(C(=O)O)cc1	5.6% [at 42.5 µM] (inactive)	–
Nc1cccc(N)n1	–	inactive
C=CC(=O)OCCC#N	0.0709% (inactive)	–
O=[N+]([O-])c1ccc2nc[nH]c2c1	–	inactive
CC(C)CCCC(C)CCCC(C)CCCCC(C)CCCC(C)CCCC(C)C (stereo not drawn)	-0.383% [at 42.5 µM] (inactive)	–
COc1ccc2cc1Oc1ccc(cc1)C[C@H]1c3c(cc4c(c3Oc3cc5c(cc3OC)CCN(C)[C@@H]5C2)OCO4)CCN1C	2.19% [at 42.5 µM] (inactive)	–
C[C@@H](C1=C(CCN(C)C)Cc2ccccc21)c1ccccn1	5.53% [at 42.5 µM] (inactive)	–
N#Cc1ccc(C2CCCc3cncn32)cc1 (stereo not drawn)	-2.73% [at 42.5 µM] (inactive)	–
[Cl][Dy]([Cl])[Cl]	9.63% (inactive)	–
Cc1ccccc1C(=O)Nc1ccc(C(=O)N2CCCC(O)c3cc(Cl)ccc32)c(C)c1 (stereo not drawn)	-0.419% [at 42.5 µM] (inactive)	–
NC(=O)CCCCC1CCSS1 (stereo not drawn)	3.42% [at 42.5 µM] (inactive)	–
CN1CCC[C@H]1c1cccnc1	–	inactive
CC(C=O)c1ccccc1 (stereo not drawn)	3.37% (inactive)	–
CC(C)(C)NCCO	0.55% (inactive)	–
Nc1c2c(nc3c1CCC3)CCCC2	-2.48% [at 42.5 µM] (inactive)	–

Experiment: cAMP Responsive Elements (CRE) small molecule agonists, cell-based qHTS assay: qHTS cell viability counter screen (AID 2060914); further: nearly all actives have a fitted effect of over 50% in size
Conditions: CRE-bla HEK293T viability, CellTiter-Glo luminescence, 5 h; series mostly up to 92.4 µM; activity change, negative = cytotoxicity: at the top concentration
Outline: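 In the same wells as the reporter read, viability of CRE-bla HEK 293T cells was quantified by CellTiter-Glo luminescence after a 3 h compound exposure.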

SMILES	activity change, negative = cytotoxicity	Potency
c1ccc(CCc2ccccc2)cc1	-7% (inactive)	–
O=CCCc1ccccc1	10.5% (inactive)	–
C=C/C=C/C=C/CCCCC	-22.6% [at 18.9 µM] (inactive)	–
CN(C)CCCSc1ccccc1NC(=O)/C=C/c1ccccc1	7.07% [at 42.5 µM] (inactive)	–
Cc1cccc(O)c1	–	inactive
O=S(=O)(O)c1ccc2cc(O)c(S(=O)(=O)O)cc2c1	5.24% (inactive)	–
NCCCCCCNCCCCCCN	-1.53% (inactive)	–
Cc1c(C)n(Cc2ccccc2)c2ccc(C(=O)OCCN(C)C)cc12	-6.46% [at 42.5 µM] (inactive)	–
CC1(C)CC(=O)CC(C)(C)N1	-6.66% (inactive)	–
CCCCOC(=O)c1ccccc1C(=O)OCC(CC)CCCC (stereo not drawn)	-12.2% (inactive)	–
N/C(=N\N=C\c1ccc(Cl)cc1)N/N=C/c1ccc(Cl)cc1	6.65% [at 42.5 µM] (inactive)	–
CCC(=O)OC	4.11% (inactive)	–
CC(=O)OCC1=C(C(=O)O)N2C(=O)[C@@H](NC(=O)Cc3cccs3)[C@H]2SC1	10.7% [at 42.5 µM] (inactive)	–
CCCCCC=O	–	inactive
COc1ccc(/C=C/S(=O)(=O)NC(=O)c2ccc(C)cc2Cl)cc1	-4.77% (inactive)	–
CN1C(=O)CC(c2ccccc2)C1=O (stereo not drawn)	5.59% [at 42.5 µM] (inactive)	–
CCOC(=O)Cc1cccc2ccccc12	0.582% (inactive)	–
Cc1cc(O)c2c(O)c3c(O)cccc3cc2c1	-3.55% [at 42.5 µM] (inactive)	–
CNC(=S)NN	-0.585% (inactive)	–
COc1ccc2cc([C@H](C)C(=O)O)ccc2c1	–	inactive

SMILES	activity change, negative = cytotoxicity	Potency
COc1ccc(C#N)cc1	-0.0443% (inactive)	–
C[C@]12C(=O)OC(=O)[C@H]1[C@H]1C=C[C@@H]2C1	-1.84% (inactive)	–
CC1c2ccccc2CN1NC(=O)c1ccc(Cl)c(S(N)(=O)=O)c1 (stereo not drawn)	-2.24% [at 42.5 µM] (inactive)	–
CCCN(C1CCN(C(=O)C2CCNCC2)CC1)[C@@H]1CCc2ccc(OC)cc2C1	8.5% (inactive)	–
NS(=O)(=O)c1ccc(C(=O)O)cc1	-0.044% [at 42.5 µM] (inactive)	–
Nc1cccc(N)n1	–	inactive
C=CC(=O)OCCC#N	0.538% (inactive)	–
O=[N+]([O-])c1ccc2nc[nH]c2c1	–	inactive
CC(C)CCCC(C)CCCC(C)CCCCC(C)CCCC(C)CCCC(C)C (stereo not drawn)	-0.183% [at 42.5 µM] (inactive)	–
COc1ccc2cc1Oc1ccc(cc1)C[C@H]1c3c(cc4c(c3Oc3cc5c(cc3OC)CCN(C)[C@@H]5C2)OCO4)CCN1C	17.1% [at 42.5 µM] (inactive)	–
C[C@@H](C1=C(CCN(C)C)Cc2ccccc21)c1ccccn1	10.3% [at 42.5 µM] (inactive)	–
N#Cc1ccc(C2CCCc3cncn32)cc1 (stereo not drawn)	-2.47% [at 42.5 µM] (inactive)	–
[Cl][Dy]([Cl])[Cl]	10.2% (inactive)	–
Cc1ccccc1C(=O)Nc1ccc(C(=O)N2CCCC(O)c3cc(Cl)ccc32)c(C)c1 (stereo not drawn)	6.13% [at 42.5 µM] (inactive)	–
NC(=O)CCCCC1CCSS1 (stereo not drawn)	23% [at 42.5 µM] (inactive)	–
CN1CCC[C@H]1c1cccnc1	–	inactive
CC(C=O)c1ccccc1 (stereo not drawn)	0.589% (inactive)	–
CC(C)(C)NCCO	2.12% (inactive)	–
Nc1c2c(nc3c1CCC3)CCCC2	-2.02% [at 42.5 µM] (inactive)	–
